Values joined by “and” are separate entries in the source; they are usually repeats but may differ in a detail not shown here. Identical values can stand only once. Records with an inconclusive call do not appear. The source holds several records for some structures; these can differ, active in one and inactive in another. Active and inactive are the calls of the source. The calls were made as follows, unless noted: active = hit-call score of the fitted dose curve at least 0.9, where 1 is the maximum; inactive = score below 0.9.
How the values were obtained:
[1] = CCTE_Mundy_HCI_Cortical_NOG_NeuriteLength: CCTE's Neurite Outgrowth Assay in rat cortical cells for Neurite Length, Mundy Lab (AID 2284213);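 also: neurites imaged about 48 to 50 h after chemical exposure began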
In short: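 Neurite length was read by high-content imaging of βIII-tubulin-labelled neurites in rat primary cortical cultures. Activity was fitted relative to DMSO.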

[2] = CCTE_Mundy_HCI_Cortical_Synap_Neur_Matur_NeuriteLength: CCTE's Synaptogenesis and Neurite Maturation Assay in rat cortical cells for Neurite Length, Mundy Lab (AID 2284214)
In short: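 Rat primary cortical cultures, AraC added DIV 5, dosed DIV 7 through DIV 12 […]. Fixed, MAP2/synaptophysin immunostained with Hoechst; neurite length by high-content imaging, fitted in positive direction versus DMSO.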

[3] = CCTE_Mundy_HCI_Cortical_Synap_Neur_Matur_NeuriteSpotCountPerNeuron: CCTE's Synaptogenesis and Neurite Maturation Assay in rat cortical cells for Neurite Spot Count per Neuron Count, Mundy Lab (AID 2284215)
In short: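 Rat cortical primary cultures; AraC DIV 5 to arrest glia; dosing + media change DIV 7; fixed DIV 12. Anti-MAP2/anti-synaptophysin, Hoechst nuclei; HCI puncta count per neuron, positive fitting direction vs DMSO.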

[4] = TAMU_PeakParms_SingleDonor1434_Chronotropy: Texas A&M University (TAMU) 1.5-hr Human Induced Pluripotent Stem Cell (iPSC)-derived Cardiomyocytes Calcium (Ca+2) Flux Assay for Cardiotoxicity: Chronotropy (changes in peak frequency) (AID 2284217); conditions: actives raise or lower the signal
In short: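 iPSC-derived cardiomyocytes (single donor 1434) dosed at 0.2, 1, 10 and 100 uM in 0.5% DMSO for 1.5 h at 37C; Ca2+ dye fluorescence gave average beat frequency. Zero-beat points removed; bidirectional fit versus DMSO, POD as EC05.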

[5] = CCTE_Mundy_HCI_Cortical_Synap_Neur_Matur_SynapseCount: CCTE's Synaptogenesis and Neurite Maturation Assay in rat cortical cells for Synapse Count, Mundy Lab (AID 2284218)
In short: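 Rat primary cortical cultures, AraC at DIV 5, chemical dosing DIV 7 to DIV 12 (288.33 h). Fixed cells stained for MAP2, synaptophysin and Hoechst; synapses per neuron counted by high-content imaging, loss of signal versus DMSO.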

[6] = CCTE_Mundy_HCI_hN2_NOG_NeuriteCount: CCTE's Neurite Outgrowth Assay in human hN2 cells for Neurite Count, Mundy Lab (AID 2284219; active = hit-call score of the fitted dose curve at least 0.9, where 1 is the maximum)
In short: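 In this morphology assay, hNP1-derived neurons received test chemical 2 h post-plating and were fixed two days later in warm paraformaldehyde/sucrose containing Hoechst 33342. Neurites, labelled by rabbit anti-βIII-tubulin (1:800) and Alexa Fluor-488 (1:500), were counted automatically.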

[7] = CCTE_Mundy_HCI_hN2_NOG_NeuriteLength: CCTE's Neurite Outgrowth Assay in human hN2 cells for Neurite Length, Mundy Lab (AID 2284220; active = hit-call score of the fitted dose curve at least 0.9, where 1 is the maximum)
In short: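 Using βIII-tubulin immunofluorescence and Hoechst nuclear counterstain, this component quantifies neurite length in hNP1-derived neurons.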

[8] = CCTE_Mundy_HCI_hN2_NOG_NeuronCount: CCTE's Neurite Outgrowth Assay in human hN2 cells for Neuron Count, Mundy Lab (AID 2284221; active = hit-call score of the fitted dose curve at least 0.9, where 1 is the maximum)
In short: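 Read-out is the number of betaIII-tubulin-positive neurons imaged by automated high-content analysis, with DMSO as negative control.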

[9] = CCTE_Mundy_HCI_Cortical_Synap_Neur_Matur_CellBodySpotCount: CCTE's Synaptogenesis and Neurite Maturation Assay in rat cortical cells for Cell Body Spot Count, Mundy Lab (AID 2284223)
In short: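 Rat cortical neurons; AraC @ DIV 5; dose + media change DIV 7; fix DIV 12; anti-MAP2/anti-synaptophysin IF, Hoechst; HCI count of soma synaptophysin puncta/neuron; DMSO = negative control.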

[10] = CCTE_Mundy_HCI_hNP1_Pro_ResponderAvgInten: CCTE's Proliferation Assay in human neuroprogenitor cells, Mundy Lab (AID 2284224; active = hit-call score of the fitted dose curve at least 0.9, where 1 is the maximum;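 also: human neural progenitor cells hNP1 derived from WA09 embryonic stem cells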)
In short: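 Human neuroprogenitors (hNP1, WA09 lineage) receive test chemical after 40 to 44 hours of attachment. A four-hour BrdU pulse begins twenty hours later, followed by fixation and high content imaging; signal is referenced to DMSO controls.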

[11] = UKN2_HCS_IMR90_cell_viability: Viability Assessment in the University of Konstanz (UKN) Leist Lab Neural Crest Cell Migration Assay in human induced IMR90 Pluripotent Stem Cells (UKN2) (AID 2284233);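 also: viability of neural crest cells differentiated from IMR90 iPSC measured by calcein-AM fluorescence imaging; cells exposed to compound for 24 h after a 24 h migration phase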
In short: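 iPSC-derived (IMR90) neural crest cells seeded around silicone stoppers on PLO/laminin/fibronectin; after 24 h migration in N2-S with EGF/FGF, chemical added for 24 h. Calcein-AM/Hoechst stained 30 min, high-content imaged; bidirectional fit versus DMSO.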

[12] = TAMU_HCS_1.5hr_SingleDonor1434_Cytotoxicity: Cytotoxicity Assessment using High-content Screening (HCS) Fluorescent Imaging for the Texas A&M University (TAMU) 1.5-hr Human Induced Pluripotent Stem Cell (iPSC)-derived Cardiotoxicity Assay (AID 2284234; active = hit-call score of the fitted dose curve at least 0.9, where 1 is the maximum)
In short: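 Human iPSC-derived cardiomyocytes dosed at 0.2, 1, 10, 100 uM final (0.5% DMSO) for 90 min at 37 C. Hoechst 33342-stained nuclei counted by 10x high-content imaging; POD is EC10, a 10% drop in total cell count versus DMSO.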

[13] = CCTE_Mundy_HCI_Cortical_NOG_NeuronCount: CCTE's Neurite Outgrowth Assay in rat cortical cells for Neuron Count, Mundy Lab (AID 2284236; active = hit-call score of the fitted dose curve at least 0.9, where 1 is the maximum;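 also: neurons counted by imaging betaIII-tubulin and Hoechst stained cortical cells; cells exposed to compound for about 48 hours before fixation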)
In short: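 Read-out: neuron number by high-content imaging of betaIII-tubulin (Alexa Fluor-488) and Hoechst-labelled rat primary cortical cells.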

[14] = CCTE_Mundy_HCI_Cortical_NOG_BPCount: CCTE's Neurite Outgrowth Assay in rat cortical cells for Branch Point Count, Mundy Lab (AID 2284237);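 also: branch points counted about two days after chemical exposure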
In short: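 Measured 50.33 h after dosing, this morphology endpoint uses rat primary cortical cultures labelled for betaIII-tubulin. Branch points are quantified by high-content imaging, with DMSO as negative control and baseline.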

[15] = CCTE_Mundy_HCI_hNP1_Casp3_7: CCTE's Caspase-Glo 3/7 Assay in human neuroprogenitor cells for Apoptosis, Mundy Lab (AID 2284240)
In short: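 Neuroepithelial-lineage stem cells from WA09 embryonic cells were treated with chemicals after 40–44 h of culture. Twenty-four hours later, caspase-3/7 activation was detected luminescently after a 30 min room-temperature reagent step, with DMSO as baseline.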

[16] = CCTE_Mundy_HCI_hNP1_CellTiter: CCTE's Cell Titer-Glo 2 Assay in human neuroprogenitor cells for Viability, Mundy Lab (AID 2284241; active = hit-call score of the fitted dose curve at least 0.9, where 1 is the maximum;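 also: a hit is a drop in ATP luminescence versus DMSO meaning reduced viability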)
In short: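 Measures ATP content in human neural progenitors derived from WA09 embryonic cells. Read-out at 26.5 hours after dosing, with DMSO serving as the negative control and baseline.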

[17] = CCTE_Mundy_HCI_Cortical_Synap_Neur_Matur_NeuronCount: CCTE's Synaptogenesis and Neurite Maturation Assay in rat cortical cells for Neuron Count, Mundy Lab (AID 2284242; active = hit-call score of the fitted dose curve at least 0.9, where 1 is the maximum;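 also: hits reduce neuron count versus DMSO baseline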)
In short: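 Rat primary cortical cells, AraC added at DIV 5, dosed with media change from DIV 7 to DIV 12. Fixed, Hoechst-stained and immunolabelled for MAP2 and synaptophysin; neuron number counted by high-content imaging, loss fitted versus DMSO.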

[18] = IUF_NPC2c_oligodendrocyte_migration_120hr: Leibniz Research Institute for Environmental Medicine (IUF) 120-hour Neural Progenitor Cell Migration Assay for Oligodendrocyte Migration (NPC2c) (AID 2284297)
In short: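 Read-out is the mean distance of O4-positive oligodendrocytes from the sphere core edge at 120 h, normalized to radial glia migration and fitted in the gain direction against DMSO. Spheres of primary human neural progenitors differentiated on laminin under continuous compound exposure.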

Measured: AC50

[CH3][Hg][Cl]
active: [1] 222 nM and 316 nM | [2] 428 nM | [3] 576 nM | [4] 21200 nM | [5] 582 nM | [6] 118 nM | [7] 99 nM | [8] 172 nM | [10] 2120 nM | [11] 5000 nM | [12] 8350 nM | [13] 708 nM and 631 nM | [14] 244 nM | [15] 1150 nM | [16] 9570 nM | [17] 850 nM | [18] 128 nM
inactive: [9]

Source: PubChem BioAssay (EPA / NIEHS)
